According to PubChem BioAssay (NCI):
This is part of a sample that, as a whole, favours compounds with a hit. Of some 79,000 tested, about 15% had one in any assay. Active and inactive are the calls of the source. Rule as the data show it: active = growth inhibition above about 70%; inactive = the rest.

assay: NCI Yeast Anticancer Drug Screen. Data for the sgs1 mgt1 strain (AID 161);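 also: 0% = growth of cultures given vehicle only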; details: S. cerevisiae sgs1 mgt1 strain, at 50.0 µM, stronger effect = higher value
Outline: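 Percent growth inhibition was derived by comparing compound-exposed mutant yeast with vehicle-exposed cultures. The strain carries alterations in DNA damage repair.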

| SMILES | growth inhibition |
| --- | --- |
| C/C(=N/NC(N)=O)c1ccc(C)o1 | -4.4% (inactive) |
| COc1ccccc1NC(N)=S | 5.65% (inactive) |
| N#CC1CCCC/C1=N/NC(N)=O (stereo not given) | -13.6% (inactive) |
| CCOc1ccccc1/C=C(\C#N)c1cccc(Cl)c1 | 29.9% (inactive) |
| COc1ccc(CN=CN/C(C#N)=C(\N)C#N)cc1OC | -28.6% (inactive) |
| c1ccc2c(c1)ccc1c3ccccc3ncc21 | 32.6% (inactive) |
| Cc1ccc(N=Nc2c(C)nn(-c3ccccc3)c2C)c(Br)c1 | 47.5% (inactive) |
| COc1cc2c(c3c1c(=O)c1ccccc1n3C)C=CC1(CCCCC1)O2 | 91% (active) |
| Cc1ccc(C(C#N)c2ccc(N)cc2)cc1 (stereo not given) | 29.9% (inactive) |
| O=C1Nc2ccccc2/C1=N/N=P(c1ccccc1)(c1ccccc1)c1ccccc1 | 10.1% (inactive) |
| Nc1ncnc2c1nnn2CC(O)CO (stereo not given) | -17.4% (inactive) |
| COC1(OC)C2(Cl)C(Cl)=C(Cl)C1(Cl)C1CCCCCC12 (stereo not given) | 1.85% (inactive) |
| Cn1nc2ccccc2cc1=O | -2.1% (inactive) |
| CC(=O)N(C(C)=O)C1=C(c2ccccc2)C(=O)c2ccccc21 | 14% (inactive) |
| CCNC(=O)OC1C=CS(=O)(=O)C1 (stereo not given) | -0.45% (inactive) |
| O=c1c2[nH]cnc2n(-c2ccccc2)c(=S)n1-c1ccccc1 | -26.1% (inactive) |
| O=C(NCN1CCOCC1)Nc1ccccc1 | -1.65% (inactive) |
| N#Cc1ccccc1OCCCCCCCCCCOc1ccccc1C#N | -19.6% (inactive) |
| Cc1ccc(Nc2ccc(O)c3c2C(=O)c2ccccc2C3=O)cc1 | 5.45% (inactive) |
| CC(=O)Nc1ccccc1NC1CC(C)N(c2ccccc2)N1C(C)=O (stereo not given) | -40.4% (inactive) |

| SMILES | growth inhibition |
| --- | --- |
| O=C(O)c1ccc(NC(=S)Nc2ccc(C(=O)O)cc2)cc1 | 19.9% (inactive) |
| Cc1ccc2[nH]c(=S)n(CCc3ccccc3)c(=O)c2c1 | 29.9% (inactive) |
| CC(CCc1ccccc1)N(C)C(=O)CNC(=O)CN1C(=O)c2ccccc2C1=O (stereo not given) | 6.85% (inactive) |
| CC(=O)OC1CCC2(C)C(CCC3C2CCC2(C)C(C(C)C(=O)O)CCC32)C1 (stereo not given) | 1.45% (inactive) |
| Nc1ccc(C(=O)Nc2ccc3c(O)cc(S(=O)(=O)O)cc3c2)cc1 | 2.65% (inactive) |
| O=C1N(CC2CO2)CCN1CC1CO1 (stereo not given) | -5.3% (inactive) |
| CCN(CC)C1Oc2cc3c(cc2C(c2cc(OC)c(O)c(OC)c2)C1C)OCO3 (stereo not given) | -7.7% (inactive) |
| COC1(OC)CC2C(=O)N(Cc3ccccc3)C1C=C2S(=O)(=O)c1ccccc1 (stereo not given) | -18.2% (inactive) |
| CSC(=S)Nc1cc(C)cc(C)n1 | 62.1% (inactive) |
| O=C(NC(=O)c1ccccc1[N+](=O)[O-])Nc1ccc(Oc2ncc(Cl)cn2)c(C(F)(F)F)c1 | 7.4% (inactive) |
| CC(CO)(CO)[N+](=O)[O-] | -5.85% (inactive) |
| CCOC(=O)C1CC1c1ccccc1 (stereo not given) | -0.25% (inactive) |
| COC(=O)CCC(=O)CN1C(=O)c2ccccc2C1=O | 4% (inactive) |
| CN(Cc1ccccc1)C(=O)c1ccc(C(=O)N(C)Cc2ccccc2)cc1 | 19.4% (inactive) |
| ClCCOC(c1ccc(Cl)cc1)c1ccc(Cl)cc1 | -4.55% (inactive) |
| COc1cc2c(cc1O)C(=O)CCCC2 | -17.8% (inactive) |
| COc1ccc(N(N=Nc2ccccc2)C(C)=O)cc1 | 30.9% (inactive) |
| CN1C(=O)CNS1(=O)=O | -4.35% (inactive) |
| Nc1nnc2nc(CC(=O)Cc3ccccc3)c(CC(=O)Cc3ccccc3)nn12 | 11.2% (inactive) |
| Cc1cc(C)cc(C(C)C)c1 | -22.9% (inactive) |
